IL-1B inflam inh = qHTS for Inhibitors of Inflammasome Signaling: IL-1-beta AlphaLISA Primary Screen; THP-1 LPS/ATP IL-1B secretion, AlphaLISA, 16 h; hits give low values; 360,000 tested, 4.7% active; AID 743279, 2014; activity change, % at 57.5 µM; in the data active = activity change below about -50%; inconclusive = mostly about -30% to -49%
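Secreted IL-1B measured by AlphaLISA bead assay after 16 h compound exposure of THP-1 cells; compounds (final up to 57.5 uM) added 1 h before LPS (250 ng/mL) and ATP (1.25 mM) stimulation; lower signal means less secretion.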
HT1080 IDH1KD tx = qHTS for induction of synthetic lethality in tumor cells producing 2HG: qHTS for the HT-1080-IDH1KD cell line. HT-1080 IDH1 knockdown viability, ATP luminescence, 48 h. Potency, µM (series often up to 46.1 µM), most hits filed as cytotoxic. 360,000 tested, 2% active
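Knockdown cells (IDH1KD HT-1080) received compounds 2 h after plating at 750 cells/well and were kept 48 h at 37 °C in 5% FBS RPMI. A CellTiter-Glo luminescence read gave % activity for curve fitting.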
Giardia kill = Small Molecules that selectively kill Giardia lamblia: qHTS; activity change, % at 7.66 µM, hits read low; 340,000 tested, 0.15% active; AID 540267, 2011; Giardia lamblia trophozoite viability; in the data active = activity change below about -80%; inconclusive = between about -30% and that limit;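 also: parasites exposed to compound for two days anaerobically before the ATP read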
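Each well holds 100 Giardia trophozoites and compound. After two days (48 hrs) at 37 deg C in anaerobic conditions, ATP is quantified by luminescence.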
HT1080-NT tox = qHTS for induction of synthetic lethality in tumor cells producing 2HG: qHTS for the HT-1080-NT fibrosarcoma cell line. 360,000 tested, 1.6% active. HT-1080-NT fibrosarcoma viability, CellTiter-Glo ATP luminescence, 48 h. Potency, µM (series often up to 46.1 µM), usual class: cytotoxic;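 also: NT is the 2HG producing partner of a matched IDH1 knockdown line; nearly all actives have a fitted effect of over 55% in size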
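A 48-hour cytotoxicity screen used HT-1080-NT cells plated 2 hours before compound delivery. ATP-based CellTiter-Glo luminescence measured viability, normalized to DMSO and no-cell controls.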
HepG2 viability = qHTS for Inhibitors of TGF-b: Cytotox Counterscreen. HepG2 CAGA-GFP viability, ATP luminescence, 18 h. Potency, µM (highest dose often 46.1 µM), most hits filed as cytotoxic. 410,000 tested, 0.76% active
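HepG2 CAGA-GFP cells (1000/well, DMEM with 1% FBS) received compound, then TGF-beta at 500 pg/mL final, and were incubated 18 hours at 37 degrees C. Viability was read by CellTiter-Glo luminescence. Media-only wells were set as complete cell-killing and DMSO as no toxicity.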
TGFb SMAD3 inh = qHTS for Inhibitors of TGF-b; HepG2 CAGA-GFP TGF-b/SMAD3 reporter, GFP fluorescence, 18 h; TGF-beta stimulated, 500 pg/mL final; Potency, µM (doses to about 46.1 µM), usual class: inhibitors; 410,000 tested, 1.2% active; also: nearly all actives have a fitted effect of over 65% in size
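Per well, imaged GFP fluorescence of HEPG2 CAGA-GFP cells gives the signal; cells get compound, then TGF-beta (500 pg/mL final), 18 h at 37 degrees C; %Activity versus -TGF-beta and +DMSO controls.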
Hits are given with their value; 0 = inactive; ? = inconclusive; - = not tested or not shown; [ ] = another dose, or the depositor's remark. Sampled rows, rich in hits. Any-hit rate of the full collection: about 6.5%. Unless noted, calls follow the shape of the dose curve; as a rule, active = well fitted curve in the direction sought with a large enough effect; inconclusive = small, poorly fitted or top-dose-only effect, or another doubt; inactive = no such curve, though single readings can be large; an effect the other way counts as inactive or inconclusive.

SMILES | IL-1B inflam inh | HT1080 IDH1KD tx | Giardia kill | HT1080-NT tox | HepG2 viability | TGFb SMAD3 inh
CC1CCN(CCCCOc2ccccc2-c2ccccc2)CC1 | -104.5 | ? | 0 | ? | 0 | 0
COc1ccc(CCNC(=O)CSc2cn(Cc3ccccc3)c3ccccc23)cc1OC | 0 | 0 | 0 | 0 | 0 | 0
O=C(c1ccc(F)cc1F)N1CCCN(c2nc(-c3ccccc3)ns2)CC1 | 0 | 0 | 0 | 0 | 0 | ?
O=C1NC[C@H](Cc2ccccc2)N(C[C@H]2CCCN2C[C@H](Cc2ccccc2)N2C[C@H](Cc3ccccc3)N(CCc3ccccc3)C(=O)C2=O)C1=O | -77 | ? | 0 | ? | 0 | ?
CC(=O)Nc1ccc(NS(=O)(=O)c2cccc3ccccc23)cc1 | 0 | ? | 0 | 0 | 0 | 0
CCOC(=O)c1cc(C)n(CC2CCC(C(=O)Nc3ccc(C(C)=O)cc3)CC2)c1C (stereo unspecified) | - | - | - | - | 0 | ?
Cc1ccc(-c2nnc(N3CCN(c4ccccn4)CC3)c3ccccc23)cc1 | -89 | ? | 0 | 0 | 0 | ?
CC(=Cc1ccccc1)C(=O)c1ccccc1 | 0 | 0 | - | 0 | 0 | 0
O=C(O)C1CCCCC1C(=O)OCCCCOC(=O)C1CCCCC1C(=O)O (stereo unspecified) | 0 | 0 | 0 | 0 | 0 | 0
NC(=O)CCN1CCN(CCOC2Cc3cc(Cl)ccc3Sc3ccccc32)CC1 (stereo unspecified) | -53 | 0 | 0 | 0 | 0 | 0
O=C(C[n+]1cc(-c2ccc(Cl)cc2)n2c1CCC2)N1c2ccccc2Sc2ccccc21 | -57.1 | 0 | 0 | 0 | 0 | 0
CCCCc1c(C)nc2c(-c3ccc(OC)cc3)c(C)[nH]n2c1=O | - | - | - | - | 0 | 0
COc1ccc(C2C3=C(CC(C)(C)CC3=O)Oc3ncn(Cc4ccccc4)c(=N)c32)cc1 (stereo unspecified) | -55 | ? | 0 | ? | 0 | 0
CCOC(=O)CSc1nc(C2CC2)nc2ccccc12 | 0 | 0 | 0 | 0 | 0 | 0
O=C(Nc1nccs1)c1cccc(N2C(=O)c3cccc4c([N+](=O)[O-])ccc(c34)C2=O)c1 | -106 | 16µM | 0 | 21µM | 0 | 0
COc1ccc(NC(=O)Cn2nnc3sc4c(c3c2=O)CCCC4)cc1 | - | - | - | - | 0 | 0
CC1CCN(c2nn3c(=O)c(C(=O)NCCc4ccc(Cl)cc4)cnc3s2)CC1 | - | - | - | - | 0 | 0
OC(CNCc1ccccc1)(c1ccc(F)cc1)c1ccc(F)cc1 | ? | 0 | 0 | 0 | 0 | 0
c1ccc(CCNc2nc(-c3ccncc3)cs2)cc1 | -60 | 0 | 0 | 0 | 0 | 0
C#CC1(N2CCCCC2)CCCCC1 | 0 | 0 | - | 0 | 0 | 0
O=c1c(N=Nc2ccc(O)cc2)c(-c2ccccc2)[nH]n1-c1ccc([N+](=O)[O-])cc1 | 0 | 0 | 0 | 0 | 0 | 0
CN(CC(=O)Nc1ccc(Cl)cc1)CC(=O)Nc1ccc(C(N)=O)cc1 | 0 | 0 | 0 | 0 | 0 | 0
Cc1cc(C)c(C)c(OCCNCc2ccccc2)c1 | -93 | 15µM | 0 | ? | 0 | 0
CC(=O)N1CCN(C2=Nc3cccc4cccc2c34)CC1 | -66 | 0[9.24 µM] | 0 | 0 | 0 | 0
O=[N+]([O-])c1ccc(Oc2ccc(OCc3ccccc3)cc2)nc1 | -80.4 | 0 | 0 | 0 | 0 | 0
O=C(Nc1ccccc1)c1ccccc1CSc1ccccc1 | 0 | 0 | 0 | 0 | 0 | 0
O=C(CCS(=O)(=O)c1nc(-c2cccs2)cc(C(F)(F)F)n1)Nc1ccc(OC(F)(F)F)cc1 | - | - | - | - | 0 | 0
Cc1csc(NC(=O)CSc2nc3[nH]c(=O)cc(O)c3s2)n1 | -105 | 5.2µM | -87 | 5.8µM | 0 | ?

Compound activity deposited in PubChem BioAssay by National Center for Advancing Translational Sciences (NCATS).
